High-throughput results (PubChem)
PGK inhibitor: qHTS Assay to Find Inhibitors of Phosphoglycerate Kinase. Phosphoglycerate kinase, glycosomal (Trypanosoma brucei brucei), P07378. PGK/GAPDH coupled, Kinase-Glo luminescence, 60 min. Potency, µM (titrated, usually from 57.5 µM), inactives show at the top dose activity change, negative = inhibition, most hits filed as inhibitors. hit rate 0.043% among 380,000. AID 602233, 2012; also: % is scaled to controls: 0 for no effect and ±100 for the full control effect; nearly all actives have a fitted effect of over 60% in size
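Recombinant glycosomal PGK reaction used 1,3-bisphosphoglycerate generated in-well by GAPDH (100nM final) in 100mM TEA pH 7.6, 5mM MgCl2, 0.01% Tween-20. After 60 minutes at room temperature, ATP was read by Kinase-Glo Plus luminescence end-point.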
Pin1 inh: qHTS Assay to Find Inhibitors of Pin1 | Peptidyl-prolyl cis-trans isomerase NIMA-interacting 1 (Homo sapiens), Q13526 | AID 504891, 2011 | Pin1 FP peptide displacement, HiFluor488, 10 min | hit rate 0.009% among 390,000 | Potency, µM (top dose mostly 115 µM), for the others: at the highest dose activity, negative = inhibition, usual class: inhibitors; active = well fitted inhibition curve with a large enough effect in the polarisation, with a control signal flat, not every such curve was filed as active; inconclusive = small, poorly fitted or top-dose-only effect, or effect the other way, or a change in a side signal; inactive = no such curve, though single readings can be large or run the other way; the % refers to the polarisation; also: % is scaled to controls: 0 for no effect and ±100 for the full control effect
Target sequence (Q13526 whole entry, looked up): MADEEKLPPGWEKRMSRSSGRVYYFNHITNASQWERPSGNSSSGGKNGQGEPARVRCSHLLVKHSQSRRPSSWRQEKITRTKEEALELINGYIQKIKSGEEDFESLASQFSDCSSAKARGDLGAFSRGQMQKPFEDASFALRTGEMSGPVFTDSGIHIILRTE
Tb PFK inh-1: qHTS Assay to Find Inhibitors of T. brucei phosphofructokinase; hit rate 0.17% among 330,000; AID 485367, 2010; Potency, µM (highest dose often 57.5 µM), for the others: at the highest dose activity, negative = inhibition, hits mostly inhibitors; T. brucei PFK, ADP-Glo luminescence; ATP-dependent 6-phosphofructokinase (Trypanosoma brucei brucei), O15648;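 also: 0% = uninhibited 1x PFK enzyme wells and -100% = no-enzyme wells; nearly all actives have a fitted effect of over 60% in size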
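1.25 nM PFK with 0.5 mM F6P and 0.1 mM ATP in 0.1 M TEA pH 8.0, 5 mM MgCl2, incubated 45 min at room temperature; ADP measured by ADP-Glo luminescence; compounds titrated up to 57 uM.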
VDR inh: Inhibitors of the vitamin D receptor (VDR): qHTS. Potency, µM, inactives show max response, negative = inhibition, actives largely listed as inhibitors. hit rate 0.93% among 400,000. Vitamin D3 receptor (Homo sapiens), P11473. VDR-SRC2-3 peptide fluorescence polarization, 2 h; also: % is scaled to controls: 0 for no effect and ±100 for the full control effect
Target sequence (P11473 whole entry, looked up): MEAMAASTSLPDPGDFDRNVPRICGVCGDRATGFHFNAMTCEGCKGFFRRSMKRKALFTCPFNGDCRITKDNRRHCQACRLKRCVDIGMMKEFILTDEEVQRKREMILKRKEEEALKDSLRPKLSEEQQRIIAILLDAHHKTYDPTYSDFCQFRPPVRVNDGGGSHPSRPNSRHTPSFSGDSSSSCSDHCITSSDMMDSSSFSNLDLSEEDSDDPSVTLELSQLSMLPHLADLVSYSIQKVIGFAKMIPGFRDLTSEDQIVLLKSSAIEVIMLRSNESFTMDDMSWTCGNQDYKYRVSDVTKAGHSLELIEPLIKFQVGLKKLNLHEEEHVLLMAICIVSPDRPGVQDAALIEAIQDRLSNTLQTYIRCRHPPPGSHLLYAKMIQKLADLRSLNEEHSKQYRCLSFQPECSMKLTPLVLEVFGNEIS
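Compounds are added to VDR with labelled SRC2-3 coactivator peptide and held 2 h at room temperature. Inhibition of the VDR–peptide interaction is then read as a change in fluorescence polarization.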
GLS inhibitor: qHTS for Inhibitors of Glutaminase (GLS); hit rate 0.21% among 410,000; GLS enzymatic activity, qHTS titration; Glutaminase kidney isoform, mitochondrial (Homo sapiens), O94925; Potency, µM (doses to about 45.5 µM), for inactives: at the highest dose activity change, negative = inhibition, most hits filed as inhibitors; also: % is scaled to controls: 0 for no effect and ±100 for the full control effect
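hKGA in 45 mM KH2PO4 (pH 8.2), 0.02% Tween-20 with compound, then 1mM L-Glutamine (stock as added) plus glutamate oxidase/HRP/Amplex red coupling mix. Fluorescence read initially and after 30 min at RT; signal change reflects glutamate formation.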
TbPFK ATP: Tb PFK orthogonal confirmatory assay using ATP depletion (Kinase-Glo Plus) as an alternative measure of Tb PFK activity: Hit Validation. Potency, µM (top dose mostly 57.5 µM), for the others: at the highest dose inhibition. AID 504636, 2011. hit rate 47% among 1,100. Tb PFK enzyme, ATP depletion, Kinase-Glo Plus luminescence. shares compounds with Tb PFK inh-1; calls by dose curve; also: nearly all actives have a fitted effect of over 60% in size
Tb PFK inh-2: Inhibitors of T. brucei phosphofructokinase: Hit Validation; purified T. brucei PFK, ADP-Glo luminescence, 45 min; shares compounds with Tb PFK inh-1; AID 504637, 2011; hit rate 41% among 1,100; Potency, µM (doses to about 57.5 µM), inactives show at the top dose activity change, negative = inhibition, most hits filed as inhibitors;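 also: plate controls were full PFK enzyme control for no effect and no enzyme control for full effect; nearly all actives have a fitted effect of over 60% in size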
* hit, by the source's call; i = inactive; ? = inconclusive; · = no result shown; ! = not active in a repeat; [ ] = another dose, or the depositor's remark. The list is not random: actives were taken first. Their share in the collection is about 1.1%. Unless noted, calls follow the shape of the dose curve; as a rule, active = well fitted curve in the direction sought with a large enough effect; inconclusive = small, poorly fitted or top-dose-only effect, or another doubt; inactive = no such curve, though single readings can be large; an effect the other way counts as inactive or inconclusive. Potency is read from the fitted curve at half-maximal effect.

SMILES	PGK inhibitor	Pin1 inh	Tb PFK inh-1	VDR inh	GLS inhibitor	TbPFK ATP	Tb PFK inh-2
CO/C=C(/C(=O)OC)c1ccccc1Oc1cc(Oc2ccccc2C#N)ncn1	·	·	·	·	-4.8%[99.4 µM]	·	·
Cc1c(N)nc([C@@H](CC(N)=O)NC[C@H](N)C(N)=O)nc1C(=O)N[C@H](C(=O)N[C@H](C)[C@H](O)[C@H](C)C(=O)N[C@@H](C(=O)NCCc1nc(-c2nc(C(=O)NCCC[S+](C)C)cs2)cs1)[C@H](C)O)[C@H](O[C@@H]1O[C@@H](CO)[C@@H](O)[C@H](O)[C@@H]1O[C@H]1O[C@H](CO)[C@H](O)[C@H](OC(N)=O)[C@@H]1O)c1cnc[nH]1	·	·	·	·	1.9%	·	·
O=S(=O)(c1ccc(NC(=S)NCc2ccc(F)cc2)cc1)N1CCOCC1	7.4%	-0.9%	23.9µM*	-9.4%	2.5%	12µM*	30.1µM*
COc1ccc(N=C2SC(C(N)=O)CC(=O)N2Cc2ccc3c(c2)OCO3)cc1 (stereo not given)	?	-2.2%	?	0.5%	-19.3%	1.69µM*	?
O=C(CCC(=O)N1CCOc2ccc(Cl)cc21)NCCN1CCOCC1	-0.5%	1.3%	?	7.0%	0.2%	?	?
COC(=O)c1ccc(-c2noc(CN(C)CCC3CCCCO3)n2)cc1 (stereo not given)	-4.6%	-2.3%	?	0.9%	-1.7%	3.5%	?
CCN1CCN(C(=S)c2ccc(Br)cc2)CC1	i	-6.4%	?	?	1.1%	10.7µM*	26.9µM*
Oc1cc2c(cc1O)[C@H]1c3ccccc3CN[C@H]1CC2	·	·	·	-15.9%	·	·	·
COC(=O)C1=C(c2ccc(OCc3ccccc3)c(F)c2)C[C@@H]2CC[C@H]1N2C	4.4%	·	·	·	-4.0%	·	·
NS(=O)(=O)c1ccc(NC(=O)COc2ccc(Cl)cc2)cc1	·	0.8%	1.9µM*	-9.0%	-10.0%	1.07µM*	?
C#Cc1cccc2c1c(C(=O)c1ccc(Cn3c(C)nc4cnccc43)c(F)c1)cn2C(=O)N(C)C	·	·	·	6.8%	·	·	·
CC(C)(C)[C@]1(O)C[C@@H]2OC(=O)CC23C(=O)O[C@@H]2OC(=O)[C@H](O)C231 (stereo not given in full)	·	·	·	8.6%	·	·	·
CC(=O)c1cccc(OCC(=O)N(C)CC(=O)NCc2ccco2)c1	14.1µM*	·	19µM*	6.5%	12.6µM*	2.39µM*	2.69µM*
NC(=O)c1cccn1Cc1cccc(Cl)c1	-7.3%	-0.4%	?	11.8%	6.2%	?	?
O=C(COc1ccc(Cl)cc1Cl)N/N=C/c1ccc[nH]1	-5.0%	-0.4%	?	-7.6%	3.0%	6.75µM*	15.1µM*
O=c1c2ccccc2nc(/C=C/c2ccccc2O)n1-c1ccc(Br)cc1	8.5%	50.2%	·	-19.5%	3.6%	·	·
CC(/C=C\c1cccnc1)=C/C(=O)O	?	-19.5%	15.1µM*!	15.7%	-13.7%	?	26.9µM*
O=C(CC[N+](=O)[O-])OCC1OC(O)C(OC(=O)CC[N+](=O)[O-])[C@@H](OC(=O)CC[N+](=O)[O-])C1OC(=O)CC[N+](=O)[O-] (stereo not given in full)	·	·	·	4.8%	·	·	·
Cc1cc(C)c2c(ccc3cccc[n+]32)c1	5.5%	-2.3%	·	-18.3%	9.3%	·	·
Cc1ccc(C(=O)Nc2cccc([N+](=O)[O-])c2)cc1S(=O)(=O)Nc1cccc(C(=O)O)c1	0.5%	6.0%	19µM*	-24.9%	5.3%	7.57µM*	19µM*
COc1ccc(N2C(=O)/C(=C/c3cccs3)NC2=S)cc1	3.7%	2.2%	15.1µM*	?	-4.2%	6.01µM*	6.01µM*
NS(=O)(=O)c1ccc(NC(=O)CSc2ccccc2)cc1	-8.5%	2.3%	15.1µM*	-3.3%	-0.7%	23.9µM*	30.1µM*
COc1ccc2c(c1)CCc1c(C(=O)Nc3c(C)nn(Cc4ccccc4C)c3C)noc1-2	3.9%	41.4%	·	-0.6%	2.1%	·	·
CC12CCC(=O)CC1CCC1C2CCC2(C)C1CCC2(C)O (stereo not given)	·	·	·	·	-0.5%	·	·
CC1CN=C(NCCc2ccccc2)S1 (stereo not given)	6.4%	4.8%	-13.1%	-9.6%	0.6%	·	·
SMILES	PGK inhibitor	Pin1 inh	Tb PFK inh-1	VDR inh	GLS inhibitor	TbPFK ATP	Tb PFK inh-2
COc1cc(/C=C/c2nc3ccccc3c(=O)n2-c2ccc(Br)c(C)c2)ccc1O	-0.8%	24.8%	·	-0.6%	3.9%	·	·
CCCCCCCCCCCCCCCCn1cc[n+](CC(C)=O)c1	-7.8%	16.9%	?	-4.7%	?	-6.7%	-7.0%
O=c1c2cc(F)ccc2sn1-c1ccc(F)cc1	2.1%	-11.3%	7.57µM*	17.8µM*	10µM*	?	?
COc1ccc(NC(=O)CN2C(=O)S/C(=C/c3cccn3-c3ccc(C(=O)O)cc3)C2=O)cc1	·	·	9.53µM*	·	·	19µM*	?
CCN(CC)C(=S)Nc1ccc(Cl)c(Cl)c1	-1.5%	2.0%	?	?	-3.3%	14.4%	-1.3%
Fc1cccc(NCc2ccoc2)c1	3.3%	-0.5%	?	-7.6%	-0.8%	12µM*	19µM*
NS(=O)(=O)c1ccc(NC(=S)NCc2ccc(Cl)cc2)cc1	-0.9%	-0.8%	12µM*	?	-17.6%	2.69µM*	5.36µM*
O=C(CCS(=O)(=O)c1ccc(Br)cc1)NCc1ccco1	12.6µM*	-2.6%	16.9µM*	-15.0%	?	2.69µM*	5.36µM*
CCC(=O)OC1[C@@H](N2CCCCC2)C[C@H]2[C@@H]3CC[C@H]4C[C@H](OC(C)=O)[C@@H](N5CCCCC5)C[C@]4(C)[C@H]3CC[C@]12C (stereo not given in full)	·	·	·	·	0.3%	·	·
O=C1c2c([N+](=O)[O-])cc([N+](=O)[O-])cc2S(=O)N1Cc1ccccc1 (stereo not given)	-0.9%	-11.5%	26.9µM*	?	-2.7%	6.1%	-5.5%
O=C(COC(=O)Cc1ccc(Cl)c(Cl)c1)Nc1ccc2[nH]c(=O)[nH]c2c1	-8.0%	29.6%	21.3µM*	-11.1%	1.2%	?	13.5µM*
c1ccc2c(c1)OC[C@@H](C1=NCCN1)O2	·	·	·	-7.0%	·	·	·
CN1CCN(C(=S)c2ccc([N+](=O)[O-])cc2)CC1	-7.5%	-2.0%	-5.8%	?	-5.1%	·	·
Fc1cccc(NCc2cn3ccccc3n2)c1	0.5%	1.7%	12µM*	14.4%	46.3%	?	-17.1%
CCN(CC)c1ccc(NC2=C(Cl)C(=O)c3ccccc3C2=O)cc1	-8.2%	1.8%	?	-26.2%	2.6%	7.8%	-9.2%
